Among the test systems are NCI-H23 lung; NCI-H226 lung; NCI-H322M lung; HOP-62 NSCLC; NCI-H460 lung; HOP-92 NSCLC; NCI-H522 lung; A549/ATCC NSCLC; 786-0 renal; COLO 205 colon; DU-145 prostate; K-562 leukemia; MALME-3M melanoma; MDA-MB-231 breast; RXF 393 renal; SF-268 CNS; SF-295 CNS; SF-539 CNS; M14 melanoma; UACC-257 melanoma.
Assay in all cases: NCI-60 one-dose screen, 48 h (100 = growth as untreated, 0 = no growth, -100 = all killed)
What all share (conditions): 10 µM unless noted

This is part of a sample that, as a whole, favours compounds with a hit. Of some 83,000 tested, about 20% had one in any assay.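 How to read the values: 0–100, growth inhibition (40 = 60% inhibited); 0, no net growth; -100 to 0, cell death (-40 = 40% of starting cells died; -100 = all dead).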 Unmarked numbers belong to inactive results. Activity calls are given as the source filed them. The calls were made as follows: active = growth percent below 10; inactive = the rest.

Take `O=C(Cc1ccccc1)c1ccc(Cl)cc1`: the growth in the assay with NCI-H23 lung was 95.4%; in the assay with NCI-H226 lung, 99%; in the assay on NCI-H322M lung it was 108%; in the assay with HOP-62 NSCLC, 100%; in the assay on NCI-H460 lung it was 109%; in the assay with HOP-92 NSCLC it was 104%. Besides, the growth in the assay on NCI-H522 lung was 93.8%; with A549/ATCC NSCLC it was 69.3%; with 786-0 renal, 94.5%; in the assay with COLO 205 colon, 125%; in the assay on DU-145 prostate, 119%; with K-562 leukemia, 123%. The growth in the assay on MALME-3M melanoma was 105%; in the assay with MDA-MB-231 breast it was 103%; in the assay on RXF 393 renal, 121%; with SF-268 CNS, 111%; in the assay on SF-295 CNS it was 103%; in the assay with SF-539 CNS it was 107%. In the assay with M14 melanoma, the growth was 101%.

Take `Cc1ccc(/C=C2\Oc3cc(OCC(=O)c4ccc(Cl)cc4)ccc3C2=O)cc1`: the growth in the assay on NCI-H23 lung is 90.1%; in the assay on NCI-H226 lung it was 109%; with NCI-H322M lung, 103%; in the assay with HOP-62 NSCLC, 104%; in the assay with NCI-H460 lung, 120%; in the assay on HOP-92 NSCLC, 88.2%. Besides, the growth with NCI-H522 lung is 103%; with A549/ATCC NSCLC, 90.1%; with 786-0 renal, 107%; in the assay on COLO 205 colon, 111%; in the assay with DU-145 prostate it was 112%; with K-562 leukemia, 95.2%. The growth in the assay with MALME-3M melanoma was 90%; with MDA-MB-231 breast, 107%; with RXF 393 renal it was 99.5%; with SF-268 CNS it was 119%; in the assay with SF-295 CNS, 114%; in the assay with SF-539 CNS it was 103%. In addition, the growth is 98.1% with UACC-257 melanoma and 102% with M14 melanoma.

In the case of `CCN(CC)c1ccc(/C=C/C2=[N+](C)c3ccccc3C2(C)C)cc1`, the growth in the assay with NCI-H23 lung is 18.6%; in the assay on NCI-H226 lung, 9.04% (active); with NCI-H322M lung, 27.2%; in the assay on HOP-62 NSCLC, 13.8%; with NCI-H460 lung, 3.05% (active); in the assay on HOP-92 NSCLC, -10.7% (active). In addition, the growth in the assay with NCI-H522 lung was 5.08% (active); in the assay on A549/ATCC NSCLC, 14.4%; in the assay with 786-0 renal it was 8.12% (active); in the assay with COLO 205 colon, 4.92% (active); in the assay with DU-145 prostate, 14.3%; in the assay with K-562 leukemia, 28.3%. Also, the growth in the assay on MALME-3M melanoma was 19%; with MDA-MB-231 breast it was 7.79% (active); with RXF 393 renal, 33.7%; in the assay on SF-268 CNS, 17%; in the assay on SF-295 CNS, -19% (active); in the assay on SF-539 CNS it was 14.7%. Moreover, the growth with M14 melanoma was 22.4%.

In the case of `CC/C(Cc1ccccc1)=C(\c1ccc(OCCN2CCCC2)cc1)c1ccc(OC(C)=O)cc1`, the growth with NCI-H23 lung was 80.6%; with NCI-H226 lung, 93%; with NCI-H322M lung, 86.5%; with HOP-62 NSCLC, 94.5%; in the assay with NCI-H460 lung, 42.9%; in the assay on HOP-92 NSCLC, 78.8%. Moreover, the growth with NCI-H522 lung was 83.2%; in the assay on A549/ATCC NSCLC, 78.4%; in the assay on 786-0 renal it was 82.3%; with COLO 205 colon it was 7.7% (active); in the assay on DU-145 prostate it was 95.6%; in the assay on K-562 leukemia it was 3.2% (active). Moreover, the growth with MALME-3M melanoma was 94.7%; in the assay on MDA-MB-231 breast, 99.6%; in the assay with RXF 393 renal it was 65%; in the assay with SF-268 CNS it was 76%; with SF-295 CNS, 99.6%; with UACC-257 melanoma, 93.9%. The growth in the assay with M14 melanoma was 75.1%.

With `CCCCCCCCCCCCCC1=NCCN1CCO`, the growth in the assay with NCI-H23 lung is 72%; in the assay on NCI-H226 lung it was 95%; in the assay with NCI-H322M lung, 93.5%; with HOP-62 NSCLC, 58.9%; in the assay on NCI-H460 lung, -68.9% (active); with HOP-92 NSCLC, 24.5%. In addition, the growth is 89% in the assay with NCI-H522 lung; 65.1% with A549/ATCC NSCLC; 68.8% in the assay with 786-0 renal; -75% (active) in the assay on COLO 205 colon; 116% in the assay on DU-145 prostate; 5.11% (active) in the assay with K-562 leukemia. The growth in the assay on MALME-3M melanoma was 104%; with MDA-MB-231 breast it was 51.3%; in the assay with RXF 393 renal, 59.5%; in the assay with SF-268 CNS it was 152%; with SF-295 CNS, 136%; with SF-539 CNS, -70% (active). Also, the growth in the assay with M14 melanoma was 2.59% (active).

In the case of `CCCNc1nc(SC)nc(-c2cccc(N)c2)c1C#N`, the growth with NCI-H23 lung is 93.2%; in the assay with NCI-H226 lung, 93.9%; with NCI-H322M lung, 95.8%; in the assay on HOP-62 NSCLC it was 78.8%; with NCI-H460 lung, 101%; in the assay on HOP-92 NSCLC it was 80.5%. For the same molecule, the growth in the assay on NCI-H522 lung was 92.9%; in the assay on A549/ATCC NSCLC, 104%; with 786-0 renal, 102%; with COLO 205 colon, 119%; in the assay on DU-145 prostate, 109%; in the assay with K-562 leukemia it was 96.8%. The growth was 98% in the assay on MALME-3M melanoma; 83.1% in the assay on MDA-MB-231 breast; 105% with RXF 393 renal; 91.6% in the assay with SF-268 CNS; 98.7% in the assay on SF-295 CNS; 102% in the assay with SF-539 CNS. Also, the growth with UACC-257 melanoma is 111%; with M14 melanoma, 101%.

Turning to `Cc1cc2cc3cc(C)c(N(C)C)cc3[n+](C)c2cc1N(C)C`, the growth was 28.3% with NCI-H23 lung; 51.6% in the assay with NCI-H226 lung; 25.4% with NCI-H322M lung; 30% in the assay with HOP-62 NSCLC; 10.9% with NCI-H460 lung; -34.6% (active) in the assay on HOP-92 NSCLC. For the same molecule, the growth with NCI-H522 lung is -5.03% (active); in the assay with A549/ATCC NSCLC it was 25.8%; with 786-0 renal, 26.7%; in the assay with COLO 205 colon it was -19.2% (active); in the assay with DU-145 prostate it was 24.2%; in the assay on K-562 leukemia, 44.7%. Further, the growth was 19.9% in the assay with MALME-3M melanoma; 57.1% in the assay on MDA-MB-231 breast; 25% in the assay with RXF 393 renal; 11.7% in the assay on SF-268 CNS; 16.6% with SF-295 CNS; 9.99% (active) with SF-539 CNS. For the same molecule, in the assay on M14 melanoma, the growth is 41.2%.

Regarding `O=C1C2CC=CCC2C(=O)N1CNc1ccc(Cl)cc1` (stereo not given), the growth is 94.2% with NCI-H23 lung; 90.5% in the assay with NCI-H226 lung; 92.2% in the assay on NCI-H322M lung; 86.4% in the assay with HOP-62 NSCLC; 107% in the assay on NCI-H460 lung; 62.9% in the assay on HOP-92 NSCLC. The growth in the assay with NCI-H522 lung was 74.7%; with A549/ATCC NSCLC it was 93.6%; in the assay with 786-0 renal it was 89.4%; in the assay with COLO 205 colon, 115%; in the assay with DU-145 prostate, 106%; in the assay with K-562 leukemia it was 84.6%. The growth was 87.6% with MALME-3M melanoma; 92.8% with MDA-MB-231 breast; 92% in the assay on RXF 393 renal; 96.9% in the assay with SF-268 CNS; 106% with SF-295 CNS; 86.5% with SF-539 CNS. Also, the growth in the assay with UACC-257 melanoma is 101%; with M14 melanoma, 94.2%.

Values taken from PubChem BioAssay (NCI).
